Activity calls are given as the source filed them. Unless noted, calls follow the shape of the dose curve; as a rule, active = well fitted curve in the direction sought with a large enough effect in the repeat runs; inconclusive = weak or mixed curves; inactive = no such curve, though single readings can be large; an effect the other way counts as inactive or inconclusive.
How the values were obtained:
[1] = qHTS assay to identify small molecule antagonists of the thyroid receptor (TR) signaling pathway - cell viability counter screen (AID 743064); also: nearly all actives have a fitted effect of over 50% in size; also: potency is read from the fitted curve at half-maximal effect
In short: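 GH3.TRE-Luc rat pituitary cells dosed after 4 hr plating, co-stimulated with T3 at 1 nM final, incubated 23.5 h at 37 C. Viability measured in the same wells by CellTiter-Fluor fluorescence after 30 min further at 37 C.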

[2] = tested on: thyroid hormone receptor (rat, GH3 cells); experiment: qHTS assay to identify small molecule agonists of the thyroid receptor (TR) signaling pathway (AID 743066; calls by dose curve; also: potency is read from the fitted curve at half-maximal effect)
[3] = target: Estrogen receptor (Homo sapiens) (UniProt P03372); experiment: qHTS assay to identify small molecule antagonists of the estrogen receptor alpha (ER-alpha) signaling pathway (AID 743069; active = well fitted curve in the direction sought with a large enough effect in the signal ratio in the repeat runs, not every such curve was filed as active; inconclusive = weak or mixed curves, or effect the other way; inactive = no such curve, though single readings can be large or run the other way; the % refers to the signal ratio)
Chain of Estrogen receptor (Homo sapiens) (P03372 whole entry, looked up): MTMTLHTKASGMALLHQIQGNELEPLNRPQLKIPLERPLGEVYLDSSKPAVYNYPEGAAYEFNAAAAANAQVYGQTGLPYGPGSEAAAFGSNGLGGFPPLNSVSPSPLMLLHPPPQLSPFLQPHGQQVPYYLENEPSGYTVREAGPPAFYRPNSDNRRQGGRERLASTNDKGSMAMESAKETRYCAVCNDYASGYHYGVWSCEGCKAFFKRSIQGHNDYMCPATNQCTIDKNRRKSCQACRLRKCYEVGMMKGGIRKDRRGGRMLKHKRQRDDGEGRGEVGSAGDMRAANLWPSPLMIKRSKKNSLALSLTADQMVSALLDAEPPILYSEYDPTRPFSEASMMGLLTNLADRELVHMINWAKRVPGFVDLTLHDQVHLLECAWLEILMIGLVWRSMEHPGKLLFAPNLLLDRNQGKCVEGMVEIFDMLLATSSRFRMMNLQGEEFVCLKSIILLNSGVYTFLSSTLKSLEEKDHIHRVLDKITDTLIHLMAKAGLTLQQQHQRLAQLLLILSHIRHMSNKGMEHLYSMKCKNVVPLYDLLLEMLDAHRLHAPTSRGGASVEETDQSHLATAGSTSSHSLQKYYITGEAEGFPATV
In short: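 Antagonist mode: compounds in DMSO were co-added with 17beta-estradiol to ER-alpha-bla HEK293 cells (2% charcoal-stripped serum) and left 18 h at 37C. Reporter inhibition was measured as FRET fluorescence after 2 h LiveBLAzer substrate at room temperature.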

[4] = qHTS assay to identify small molecule antagonists of the estrogen receptor alpha (ER-alpha) signaling pathway - cell viability counter screen (AID 743074; calls by dose curve;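 also: HEK293 cells carrying ER-alpha-UAS-bla reporter stimulated with 17beta-estradiol; nearly all actives have a fitted effect of over 45% in size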)
[5] = target: Estrogen receptor (Homo sapiens) (UniProt P03372); experiment: qHTS assay to identify small molecule agonists of the estrogen receptor alpha (ER-alpha) signaling pathway (AID 743075; calls by dose curve;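 also: HEK293 GripTite cells with ER-alpha and UAS-driven beta-lactamase reporter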; also: potency is read from the fitted curve at half-maximal effect)
[6] = target: Estrogen receptor (Homo sapiens) (UniProt P03372); experiment: qHTS assay to identify small molecule agonists of the estrogen receptor alpha (ER-alpha) signaling pathway using the BG1 cell line (AID 743079); settings: BG1Luc4E2 cells, ERE-luciferase agonist, 22 h; activation: at 70.3 µM (top of the series); also: nearly all actives have a fitted effect of over 20% in size; also: potency is read from the fitted curve at half-maximal effect
[7] = qHTS assay to identify small molecule antagonists of the estrogen receptor alpha (ER-alpha) signaling pathway using the BG1 cell line (AID 743080; calls by dose curve;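 also: BG1 cells stimulated with 17beta-estradiol alongside compound; nearly all actives have a fitted effect of over 25% in size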; also: potency is read from the fitted curve at half-maximal effect)
In short: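 BG1-Luc-4E2 cells (endogenous full-length ER-alpha, stable 4×ERE-luciferase) were starved 5 days in phenol-red-free medium with 10% charcoal-stripped FBS, plated 24 h, then given compound plus 17beta-estradiol for 21.5 h at 37 C; ONE-Glo luminescence read after 30 min.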

Aromatase (Homo sapiens) = Aromatase (Homo sapiens) (UniProt P11511); experiment: qHTS assay to identify aromatase inhibitors (AID 743083); also: nearly all actives have a fitted effect of over 55% in size; also: potency is read from the fitted curve at half-maximal effect
Chain of Aromatase (Homo sapiens) (P11511 whole entry, looked up): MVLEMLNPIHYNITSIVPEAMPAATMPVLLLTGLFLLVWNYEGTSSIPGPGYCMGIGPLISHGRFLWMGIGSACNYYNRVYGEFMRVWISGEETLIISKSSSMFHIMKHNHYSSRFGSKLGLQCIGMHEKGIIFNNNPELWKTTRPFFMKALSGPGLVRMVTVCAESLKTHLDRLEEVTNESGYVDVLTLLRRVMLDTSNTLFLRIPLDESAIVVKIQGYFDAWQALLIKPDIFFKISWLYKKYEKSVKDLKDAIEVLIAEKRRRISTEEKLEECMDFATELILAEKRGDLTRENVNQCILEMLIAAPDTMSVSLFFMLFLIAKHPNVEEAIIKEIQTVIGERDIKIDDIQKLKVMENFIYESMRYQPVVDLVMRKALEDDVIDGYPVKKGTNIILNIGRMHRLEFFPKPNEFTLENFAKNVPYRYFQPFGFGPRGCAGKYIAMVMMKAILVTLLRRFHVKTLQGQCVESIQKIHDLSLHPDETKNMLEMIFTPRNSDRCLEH

[8] = qHTS assay to identify small molecule antagonists of the estrogen receptor alpha (ER-alpha) signaling pathway using the BG1 cell line - cell viability counter screen (AID 743081);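 also: compound given together with 17beta-estradiol as the ER stimulus; nearly all actives have a fitted effect of over 45% in size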; also: potency is read from the fitted curve at half-maximal effect

Measured: Potency

CNCC(O)c1ccc(OC(=O)C(C)(C)C)c(OC(=O)C(C)(C)C)c1 (stereo not given)
active: [1] 12.7 µM
not listed: [8]
inactive: all other assays above

CN1[C@@H]2CCC[C@H]1CC(NC(=O)c1nn(C)c3ccccc13)C2 (stereo not given in full)
not listed: [3]
inactive: all other assays above

CO[C@H]1O[C@@H]2O[C@@]3(C)CC[C@H]4[C@H](C)CC[C@@H]([C@H]1C)[C@@]24OO3
inactive: all assays above

CCC[C@@H]1C[C@@H](C(=O)N[C@@H]([C@H]2O[C@H](SC)[C@H](O)[C@@H](O)[C@H]2O)[C@H](C)Cl)N(C)C1
not listed: [3]
inactive: all other assays above

COC(=O)[C@H]1[C@H]2C[C@@H]3c4[nH]c5cc(OC)ccc5c4CCN3C[C@H]2C[C@@H](OC(=O)/C=C/c2cc(OC)c(OC)c(OC)c2)[C@@H]1OC
inactive: all assays above

C[C@]12C=CC(=O)N[C@@H]1CC[C@@H]1[C@@H]2CC[C@]2(C)[C@@H](C(=O)Nc3cc(C(F)(F)F)ccc3C(F)(F)F)CC[C@@H]12
inactive: [1] | [2] | [5] | [8] | Aromatase (Homo sapiens)

CC(C)[C@@H](C)/C=C/[C@@H](C)[C@H]1CC[C@H]2/C(=C/C=C3\C[C@@H](O)CC[C@@H]3C)CCC[C@]12C
inactive: all assays above

O.O=C([O-])CC([S-])C(=O)[O-].[Au+].[Na+].[Na+] (stereo not given)
inactive: all assays above

C=CC1=C(C)C2=CC3=NC(=C(CC(=O)[O-])C4=NC(=C(C)C4=C([O-])[O-])C=c4[n-]c(c(C)c4CC)=CC1=N2)C(CCC(=O)[O-])C3C.[Cu+2].[Na+].[Na+].[Na+] (stereo not given)
active: [1] 26.6 µM | [8] 29.8 µM
not listed: [7]
inactive: all other assays above

N[C@@H](C(=O)N[C@@H]1C(=O)N2C(C(=O)O)=C(Cl)CC[C@H]12)c1ccccc1
not listed: [7] | [8]
inactive: all other assays above

COc1cc2c(cc1OC)[C@@H](c1ccccc1)CN(C)CC2
not listed: [3] | Aromatase (Homo sapiens)
inactive: all other assays above

O=C(O)[C@H](CC(=O)N1C[C@H]2CCCC[C@H]2C1)Cc1ccccc1
active: [6] 33.5 µM
not listed: [4]
inactive: all other assays above

Cc1cccc(Nc2ncccc2C(=O)O)c1C
not listed: [3] | [6] | [7]
inactive: all other assays above

CN[C@@H]1CCc2[nH]c3ccc(C(N)=O)cc3c2C1
inactive: [1] | [2] | [4] | [8] | Aromatase (Homo sapiens)

c1ccc2cc(C3=NCCN3)ccc2c1
not listed: [7]
inactive: all other assays above

CCCCCCCCCCCCCCCCCC(=O)[O][Al]
not listed: [4]
inactive: all other assays above

CCC(=O)OCC(=O)[C@@]1(OC(=O)CC)[C@@H](C)C[C@H]2[C@@H]3CCC4=CC(=O)C=C[C@]4(C)[C@@]3(Cl)[C@@H](O)C[C@@]21C
active: Aromatase (Homo sapiens) 2.66 µM
not listed: [5] | [7]
inactive: all other assays above

CCC[C@@]1(CCc2ccccc2)CC(O)=C([C@H](CC)c2cccc(NS(=O)(=O)c3ccc(C(F)(F)F)cn3)c2)C(=O)O1
inactive: [1] | [2] | [4] | [8] | Aromatase (Homo sapiens)

COc1cc(C)c(/C=C/C(C)=C/C=C/C(C)=C/C(=O)O)c(C)c1C
active: [2] 5.96 µM | [5] 4.25 µM [inconclusive] | [7] 0.473 µM
inactive: [1] | [4] | [8]
